# Inconclusive results are not listed. Unmarked numbers belong to inactive results. The call rests on the fitted dose curve; in most records, active means well fitted curve in the direction sought with a large enough effect; inconclusive means small, poorly fitted or top-dose-only effect, or another doubt; inactive means no such curve, though single readings can be large or run the other way.
# Experiment: qHTS for Inhibitors of Ubiquitin-specific Protease USP2a Using CHOP2 as the Reporter: K633 Counterscreen (AID 652168); further: % of control where 0% means no effect
# Details: No-enzyme DiUb K48 IQF substrate fluorescence interference, kinetic; series mostly up to 57.5 µM; activity change, negative = inhibition: at the top concentration
# Source text: Homeostasis of cellular proteins is maintained through a combination of synthesis and degradation. The pathway that accounts for the majority of protein degradation is the ubiquitin-proteasomal pathway. Ubiquitin (Ub) is highly conserved in all cells and the generation of a multi-Ub chain typically targets proteins for degradation by the proteasome. However, ubiquitination is highly reversible and dynamic. Deubiquitination, the reverse process, is catalyzed through the action of enzymes referred to as isopeptidases or deubiquitinating enzymes (DUBs). This group of enzymes is collectively responsible for maintaining adequate pools of free ubiquitin and regulating the ubiquitination status of cellular proteins. The class of DUBs referred to as the ubiquitin-specific proteases (USP) family functions endoproteolytically to cleave Ub chains from a wide range of protein substrates. USP2a deubiquitinates fatty acid synthase (FASN) which has recently been identified as an emerging oncology target. To identify inhibitors of USP2a a cell-free qHTS assay was employed. To determine whether the compounds interacted with the detection system alone, the effect of compounds on the substrate of assay 2.1.3 over time was determined in a 1536-well assay. A compound that modulates the fluorescence over time would be indicative of interference with the detection system. The buffer consisted of 20 mM Tris pH 8, 2 mM beta-mercaptoethanol and 0.05% Chaps, and the assay was run in black solid-bottom Greiner plates. NIH Molecular Libraries Probe Centers Network [MLPCN] NIH Chemical Genomics Center [NCGC] MLSCN Grant: MH079852 PI Name: Benjamin Nicholson, Progenra Inc, Malvern, PA
# 3 uL of no enzyme in assay buffer was dispensed into a 1536-well plate and then compounds were added through pinning. 1 uL of 100 nM DiUb K48-4IQF subtsrate was added before fluoresence on the ViewLux in kinetic moder (Ex 525/Em 598).
row,SMILES,"activity change, negative = inhibition"
1,Nc1ccc(S(=O)(=O)Nc2cnccc2C(=O)Nc2nc(-c3ccccc3)cs2)cc1,-9.28%
2,CC(C)Cc1ccc(-c2csc(Nc3ccc(S(=O)(=O)Nc4nccs4)cc3)n2)cc1,-18%
3,O=C(Nc1nc(-c2ccccc2)cs1)c1ccncc1NS(=O)(=O)c1ccc(Cl)cc1,-4.51%
4,CCC(=O)OC1CCC(C(=O)Nc2ccc([S+](=O)([O-])Nc3nccs3)cc2)CC1 (stereo not given),-10%
5,COc1cccc(S(=O)(=O)Nc2cnccc2C(=O)Nc2nc(-c3ccccc3)cs2)c1,-7.82%
6,O=C(Nc1nc(-c2ccccc2)cs1)c1ccncc1NS(=O)(=O)c1c(F)cc(F)cc1F,-7.59%
7,O=C(Nc1ccc(S(=O)(=O)Nc2nccs2)cc1)c1ccc(-c2ccccc2)cc1,-7.21%
8,O=C(Nc1nc(-c2ccccc2)cs1)c1ccncc1NS(=O)(=O)c1cccc(Cl)c1,-3.11%
9,COc1cccc(-c2csc(NC(=O)c3ccncc3NS(=O)(=O)c3ccc(C)cc3)n2)c1,-2.7%
10,CCCc1ccc(-c2csc(NC(=O)c3ccncc3NS(=O)(=O)c3ccc(C)cc3)n2)cc1,-4.15%
11,COc1ccc(S(=O)(=O)Nc2cnccc2C(=O)Nc2nc(-c3ccccc3)cs2)cc1,-5.51%
12,Cc1ccc(-c2cc(C(=O)Nc3ccc(S(=O)(=O)O)cc3)c3ccccc3n2)cc1C,-14%
13,CC(=O)Nc1ncc(S(=O)(=O)Nc2cnccc2C(=O)Nc2nc(-c3ccccc3)cs2)s1,-8.75%
14,CCc1ccc(S(=O)(=O)Nc2cnccc2C(=O)Nc2nc(-c3ccccc3)cs2)cc1,-4.55%
15,Cc1ccc(S(=O)(=O)Nc2cnccc2C(=O)Nc2ccc(-c3nn[nH]n3)cc2)cc1,-1.66%
16,O=C(Nc1nc(-c2ccc(F)cc2)cs1)c1ccncc1NS(=O)(=O)c1ccc(F)cc1,-3.61%
17,Nc1cccc(S(=O)(=O)Nc2cnccc2C(=O)Nc2nc(-c3ccccc3)cs2)c1,-6.4%
18,Cc1ccc(S(=O)(=O)Nc2cnccc2C(=O)Nc2nc(-c3cccc(F)c3)cs2)cc1,4.55%
19,O=C(Nc1nc(-c2ccccc2)cs1)c1ccncc1NS(=O)(=O)c1ccc(-c2ccccc2)cc1,-29.6%
20,N#Cc1cnc(NS(=O)(=O)c2ccc(NC(=O)Cc3ccc(Cl)c(Cl)c3)cc2)s1,-3.6%

row,SMILES,"activity change, negative = inhibition"
1,N#Cc1cnc(N[S+](=O)([O-])c2ccc(Nc3nc(-c4ccccc4)cs3)cc2)s1,0.24%
2,COc1ccc(C(=O)Nc2nc(-c3ccccc3)cs2)c(NS(=O)(=O)c2ccc(C)cc2)c1,-6.65%
3,Cc1ccc(S(=O)(=O)Nc2cnccc2C(=O)Nc2nc(-c3ccc4c(c3)CCCC4)cs2)cc1,-9.84%
4,Cc1ccc(C(=O)Nc2ccc(S(=O)(=O)Nc3nccs3)cc2)cc1C,-7.79%
5,O=C(Nc1nc(-c2ccccc2)cs1)c1ccncc1NS(=O)(=O)c1ccccc1Cl,-4.38%
6,Cc1ccc(S(=O)(=O)Nc2ncccc2C(=O)Nc2nc(-c3ccccc3)cs2)cc1,-6.72%
7,Cc1cccc(S(=O)(=O)Nc2cnccc2C(=O)Nc2nc(-c3ccccc3)cs2)c1,-6.97%
8,Cc1ccc(S(=O)(=O)Nc2cnccc2C(=O)Nc2nc(-c3ccc(Oc4ccccc4)cc3)cs2)cc1,-10.2%
9,Cc1ccc(S(=O)(=O)Nc2cnccc2C(=O)Nc2nc(-c3cccnc3)cs2)cc1,-6.75%
10,Cc1ccc(S(=O)(=O)Nc2cnccc2C(=O)Nc2nc(-c3ccco3)cs2)cc1,-4.21%
11,Cc1ccc(S(=O)(=O)Nc2cc([N+](=O)[O-])ccc2C(=O)Nc2nc(-c3ccccc3)cs2)cc1,-0.48%
12,O=C(Nc1nc(-c2ccccc2)cs1)c1ccncc1NS(=O)(=O)c1ccc(C(F)(F)F)cc1,-2.24%
13,CCCc1ccc(C(=O)Nc2ccc(S(=O)(=O)Nc3nccs3)cc2)cc1,-5.52%
14,CCCOC1CCC(C(=O)Nc2ccc([S+](=O)([O-])Nc3nccs3)cc2)CC1 (stereo not given),-6.36%
15,O=C(Nc1nc(-c2ccccc2)cs1)c1ccncc1NS(=O)(=O)c1ccc2c(c1)CCC2,-2.46%
16,COc1ccccc1S(=O)(=O)Nc1cnccc1C(=O)Nc1nc(-c2ccccc2)cs1,-13.3%
17,O=C(Nc1nc(-c2ccccc2)cs1)c1ccncc1NS(=O)(=O)c1ccccc1F,-3.9%
18,Cc1ccc(S(=O)(=O)Nc2cnccc2C(=O)Nc2nc3ccccc3s2)cc1,-6.86%
19,Cc1ccc(S(=O)(=O)Nc2cnccc2C(=O)Nc2nc(-c3ccccc3F)cs2)cc1,-7.22%
20,Cc1ccc(S(=O)(=O)Nc2cnccc2C(=O)Nc2nc(-c3cc4ccccc4o3)cs2)cc1,-3.63%
